From PubChem
Lamin A splicing = LMNA splicing modulation; HeLa LMNA splicing GFP/RFP minigene ratio, 48 h; Potency, µM (doses to about 46.1 µM), for inactives: top-dose ratio change, negative = inhibition, most hits filed as inhibitors; 200,000 tested, 0.01% active; active = well fitted inhibition curve with a large enough effect in the signal ratio, with a control signal flat, not every such curve was filed as active; inconclusive = small, poorly fitted or top-dose-only effect, or effect the other way, or a change in a side signal; the % refers to the signal ratio
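S3 HeLa stable clones carrying a lamin A-EGFP splicing minigene plus DsRed2 were seeded at 600 cells/well in Opti-MEM with 2% FBS, pin-dosed and incubated 48 h at 37°C. Acumen cytometry (488 nm) gave the GFP/RFP total-intensity ratio.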
IMPase Li cell = IMPase inhibition in cells with lithium potentiation | CHO-M1 cells, IP1 TR-FRET (IP-One), carbachol + lithium | Potency, µM (series often up to 59.4 µM), without a hit: top-dose activity, negative = IMPase inhibition, most hits filed as inhibitors | 210,000 tested, 0.35% active; active = well fitted curve in the direction sought with a large enough effect; inconclusive = small, poorly fitted or top-dose-only effect, or another doubt; inactive = no such curve, though single readings can be large; an effect the other way counts as inactive or inconclusive;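 note: IP1 builds up when IMPase is blocked and the TR-FRET signal falls; plate controls were basal vehicle for no effect and high inhibitor control for full effect; nearly all actives have a fitted effect of over 50% in size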
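Concentration–response in CHO-M1 cells, lithium-potentiated; 30 min at 37C. IP1 detected by competitive TR-FRET after 10 min lysis at RT. Hill-fitted AC50.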
Luc counter = Kinase-Glo luciferase inhibition (counter-screen) | Potency, µM (highest dose often 38.3 µM), inactives show at the highest dose activity change, negative = inhibition, actives largely listed as inhibitors | 200,000 tested, 0.28% active | Kinase-Glo luciferase, ATP luminescence, 8 min; active = well fitted curve in the direction sought with a large enough effect; inconclusive = small, poorly fitted or top-dose-only effect, or another doubt; inactive = no such curve, though single readings can be large; an effect the other way counts as inactive or inconclusive; note: nearly all actives have a fitted effect of over 60% in size
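Compounds were added to a substrate mix at pH 7.2 (50 mM imidazole, 10 uM ATP, within the enzyme's linear range), followed by Kinase-Glo detection reagent; luminescence was measured after 8 minutes at ambient temperature.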
HPGD block = blocks human HPGD enzyme activity; P15428; purified HPGD, NADH fluorescence kinetic, PGE2 substrate; Potency, µM, without a hit: at the highest dose activity change, negative = inhibition, most hits filed as inhibitors; 150,000 tested, 4.3% active; AID 894
Target sequence (P15428 whole entry, looked up): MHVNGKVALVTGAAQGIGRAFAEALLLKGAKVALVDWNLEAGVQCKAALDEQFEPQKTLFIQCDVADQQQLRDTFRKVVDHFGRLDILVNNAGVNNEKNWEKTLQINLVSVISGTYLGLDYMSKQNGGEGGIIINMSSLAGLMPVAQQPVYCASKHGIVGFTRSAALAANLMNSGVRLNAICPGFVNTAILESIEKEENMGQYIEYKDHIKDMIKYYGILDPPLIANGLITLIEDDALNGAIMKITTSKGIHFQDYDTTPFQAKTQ
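NADH formation kinetics: reaction with 30 uM PGE2 and 1 mM NAD+ (final), 20 nM enzyme, Tris-HCl pH 8 with Tween 20, after 15 min compound preincubation at room temperature. Fluorescence change, last versus first of five reads.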
ALDH1A1 block = blocks purified human ALDH1A1 activity. P00352. Purified ALDH1A1, NADH fluorescence, propionaldehyde substrate. Potency, µM (highest dose often 75.3 µM), for inactives: at the highest dose activity, negative = inhibition, actives largely listed as inhibitors. 220,000 tested, 7.3% active. AID 1030;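 note: plate controls were no enzyme wells and a reference inhibitor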
Target sequence (P00352 whole entry, looked up): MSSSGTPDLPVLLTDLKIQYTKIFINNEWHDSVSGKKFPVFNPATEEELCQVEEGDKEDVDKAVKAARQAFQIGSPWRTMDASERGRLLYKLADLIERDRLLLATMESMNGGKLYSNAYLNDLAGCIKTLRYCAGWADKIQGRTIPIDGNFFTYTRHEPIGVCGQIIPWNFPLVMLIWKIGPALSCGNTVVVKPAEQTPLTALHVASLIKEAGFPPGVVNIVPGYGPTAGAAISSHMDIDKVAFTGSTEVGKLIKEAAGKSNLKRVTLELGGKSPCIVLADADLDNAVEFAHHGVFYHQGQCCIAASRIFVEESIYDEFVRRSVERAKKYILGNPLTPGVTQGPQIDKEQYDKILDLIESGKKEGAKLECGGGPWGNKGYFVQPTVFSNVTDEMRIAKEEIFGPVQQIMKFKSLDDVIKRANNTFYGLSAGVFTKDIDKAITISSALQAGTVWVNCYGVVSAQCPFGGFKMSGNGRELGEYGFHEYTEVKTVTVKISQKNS
* marks the source's active call; other numbers are inactive results; ? = inconclusive; / = no result given; ! = not confirmed by another sample; [ ] = another dose, or the depositor's remark. In the library only some 9% were active in any assay of this set; here they are far more common. Unless noted, calls come from the whole dose curve; as a rule, active = well fitted inhibition curve with a large enough effect (not every such curve was filed as active); inconclusive = small, poorly fitted or top-dose-only effect, or another doubt; inactive = no such curve, though single readings can be large or run the other way. Unless noted, % is set by controls: 0 for no effect and ±100 for the full control effect; potency is the fitted concentration of half-maximal effect.

SMILES | Lamin A splicing | IMPase Li cell | Luc counter | HPGD block | ALDH1A1 block
COc1ccc(OCC(=O)N2CCN(c3cccc(Cl)c3)CC2)cc1 | 5% | 26%[38.3 µM] | -3% | -4% | 6%
O=C1CC(N2CCN(c3ccc(F)cc3)CC2)C(=O)N1Cc1cccs1 (stereo not given) | 3% | 46%[38.3 µM] | 15% | -11% | 14µM*
CC1CCN(S(=O)(=O)c2cnc(Cl)c(Br)c2)CC1 | 13% | 3% | 2% | -15% | 0.13µM*
O=C1c2cccnc2C(O)N1Cc1ccco1 (stereo not given) | -5% | -9% | 3% | 5% | 20µM*
C[C@@H]1c2ccccc2Cn2cc3c(c21)C(=O)c1cccc(OP(=O)(O)OCc2ccccc2)c1C3=O | / | -4% | -3%[7.66 µM] | -26% | 12%[13.5 µM]
Clc1cccc(-c2nnc3sc(-c4ccc5c(c4)OCO5)nn23)c1 | 5% | / | / | / | 20µM*
CCOC(=O)CCSc1nc(C)c2cc(C)ccc2n1 | 1% | 13%[38.3 µM] | -2% | 20µM* | 4%
CCn1c(SCC(=O)Nc2cc3oc4ccccc4c3cc2OC)nnc1-c1cccs1 | 0% | 28%[38.3 µM] | -2% | -4% | 13µM*
CC(=O)c1ccc(NC(=S)N(C)C2CCN(C)CC2)cc1 | ? | -4% | 1% | -7% | 13%
Fc1ccc(-n2c(Cn3nnc4ccccc43)n[nH]c2=S)cc1 | / | -2% | 0% | / | 3%
CCN(CC)CCNC(=O)c1c2c(nc3ccccc13)C(=O)N(C1CCCCC1)C2 | 19%[46 µM] | / | / | / | /
COc1ccc2cc(C(=O)N3CCOCC3)sc(=O)c2c1OC | 6% | 1%[38.3 µM] | -7% | 22µM* | 9%
O=C(CCN1C(=O)c2ccccc2C1=O)CN1CCOCC1 | / | 0% | 4% | / | -5%
COc1ccc(CC(=O)Nc2ccc(-c3noc(-c4ccccc4OC)n3)cc2)cc1 | 15% | 11µM* | 1% | -15% | ?
CC(=O)NC(=S)NNC(=O)COc1ccc([N+](=O)[O-])cc1 | / | 0% | -4% | / | 22µM*
CCOC(=O)c1ccc(CC2S/C(=C(\C#N)C(C)=O)NC2=O)cc1 (stereo not given) | ? | 22%[38.3 µM] | -2% | 14µM* | -14%
CN(CC(=O)NC1CCCCCCC1)S(=O)(=O)c1cccc2cccnc12 | 0% | 11%[38.3 µM] | 2% | 1% | -14%
C=C1C2(C(=O)NCc3ccco3)CCC(C2)C1(C)C (stereo not given) | -7% | 5% | -6% | 25µM* | -6%
COc1ccc(-n2nnc3c(=O)n(Cc4ccccc4C)cnc32)cc1 | ? | 0%[38.3 µM] | -1% | -3% | -1%
CN1CCc2cccc3c2[C@@H]1Cc1ccc(O)c(O)c1-3 | ? | 29% | -4% | 8.9µM*! | 25µM*
COc1ccccc1NS(=O)(=O)c1cc(NC(=O)Nc2ccccc2)ccc1N1CCCCC1 | ? | -6% | -6% | 25µM* | 18µM*
Cc1cc(CNC(=S)Nc2cccc(Cl)c2Cl)nn1C | / | 2% | 1% | / | 4%
CCCNC(=O)c1ccc(CN2CCOCC2)cc1 | 13%[46 µM] | 6% | 0% | / | 10%
Cn1c(NC(=O)c2ccccc2)c(-c2ccccn2)c(=O)c2ccccc21 | -1% | 22µM* | -1% | -13% | 8%
Cc1cc(-c2n[nH]c(=S)n2/N=C/c2ccc(C)s2)n[nH]1 | 8% | -1% | -1% | 25µM* | -10%
SMILES | Lamin A splicing | IMPase Li cell | Luc counter | HPGD block | ALDH1A1 block
N#CC(C#N)=C1C=CC=CN1/C(=C\c1ccco1)C(=O)c1ccc(Cl)cc1 | ? | 22% | 3% | 20µM* | -7%
CC(C)NC(=S)N1CCN(C/C=C/c2ccccc2)CC1 | 14%[46 µM] | 12% | 0% | / | 15%
CC1(C)CC(=O)C2=C(C1)Nc1ccccc1N=C2 | -1% | 12% | -18% | -12% | 1.8µM*
C=CCN=C1NN=C(c2cc(C)n(CC=C)c2C)CS1 | 7% | 4% | ? | -26% | ?
Cc1csc2nc(-c3cccc(NC(=O)c4ccc(S(N)(=O)=O)cc4)c3)cn12 | -7%[46 µM] | / | / | / | /
O=C(O)c1ccc(/C=C2\SC(=Nc3ccccc3)N(c3ccccc3)C2=O)cc1 | / | 10% | 2% | / | 16µM*
Cc1cc(C)c2cc(CN(CCO)C(c3nnnn3Cc3ccc(F)cc3)C(C)C)c(=O)[nH]c2c1 (stereo not given) | ? | 6%[38.3 µM] | 4% | 1% | 13µM*
COc1ccc(/C=C(\C#N)C(=O)OC2CCOC2=O)cc1 (stereo not given) | ? | -7% | 0% | / | 18µM*
Cc1ccc(SC/C(O)=C(\C#N)c2nc3ccccc3s2)cc1 | -18% | 30%[38.3 µM] | 0% | -17% | -3%
O=C(COC(=O)C1CC(O)CN1S(=O)(=O)c1ccc(Cl)cc1)c1ccccc1 (stereo not given) | -9% | 4% | 0% | -18% | ?
O=C(CSc1nnnn1-c1ccccc1)N1CCc2ccccc2C1 | -3% | 18%[38.3 µM] | 4% | -10% | 20µM*
CCOC(=O)c1cc2c(nc1N)CC(C)(C)OC2 | -8% | 0% | 1% | ? | ?
O=C(c1cc(Br)ccc1O)c1cc(Br)ccc1O | / | 9% | -3%[7.66 µM] | 2.8µM* | -2%[13.5 µM]
COC(=O)[C@@]1(Cc2ccc(OC)cc2)[C@H]2c3cc(C(=O)N(C)C)n(CCO)c3C[C@H]2CN1C(=O)c1ccccc1 | / | -2% | 2% | -7% | -7%
Nc1nc(=S)[nH]c2c1C1(CCCCC1)Cc1ccccc1-2 | ? | -2% | -3% | -10% | 4%
CCOC(=O)c1[nH]c(C(=O)O)c(CCN(CC)CC)c1C | -1% | -11%[38.3 µM] | 1% | -2% | 5%
O=C(NC1CC2CCC1C2)C1COc2ccccc2O1 (stereo not given) | -1% | 0%[38.3 µM] | -2% | 14µM* | 3%
Cc1noc(C)c1S(=O)(=O)N1CCC(C(=O)NC2CCCc3ccccc32)CC1 (stereo not given) | -3% | 18%[38.3 µM] | 19% | -3% | 2%
O=C(Nc1ccc(C(=O)N2CCCC2)cc1)c1ccccc1F | -3% | -6%[38.3 µM] | ? | 3.2µM* | -8%
O=C(NNC(=O)C1CCN(c2ncccn2)CC1)c1ccc(Cl)cc1 | / | -9% | -3% | / | 7%
N#CCCN(CCC#N)C(=O)COc1ccc(Cl)cc1Cl | 7% | 1% | -2% | 0% | -6%
Cc1cc(C)c(C#N)c(SCc2ccccc2[N+](=O)[O-])n1 | -8% | 3% | 1% | -19% | 18µM*
CCCCSc1cc(=O)[nH]c(N)n1 | 15%[46 µM] | / | / | / | 2%
CCn1c(N)c(C(=O)NCC2CCCO2)sc1=S (stereo not given) | 7% | -6%[38.3 µM] | -7% | 6.3µM* | 8.9µM*
Cn1c(-c2ccc(Cl)cc2)cnc1NCc1cc2c(cc1[N+](=O)[O-])OCO2 | -14% | 12% | -2% | 0% | 14µM*
CCC(CO)NCc1ccc(Br)cc1 (stereo not given) | / | 12% | 2% | / | -9%
